Among the data in PubChem BioAssay (NCI) are growth inhibition values, retold here.

This is part of a sample that, as a whole, favours compounds with a hit. Of some 79,000 tested, about 15% had one in any assay. Unmarked numbers belong to inactive results. The source made the active and inactive calls. Rule as the data show it: active = growth inhibition above about 70%; inactive = the rest. Where a SMILES comes first, the peptide text is derived from it. [ ]: non-standard residue; d: D form. The star is where a group is joined. Phe(4-NO2) = N[CH](Cc1ccc([N+](=O)[O-])cc1)C(=O)O; Boc = CC(C)(C)OC(=O)*

A short description of test [1]: NCI Yeast Anticancer Drug Screen. Data for the rad50 strain (AID 155).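 Also: 0% = growth of vehicle-only cultures of the same strain.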 The following applies: S. cerevisiae rad50 strain growth inhibition, active compounds read high. In short, it runs like this: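 Inhibition values express reduced yeast growth in compound-treated cultures relative to vehicle-treated controls.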
Test [2] can be described thus: NCI Yeast Anticancer Drug Screen. Data for the mec2-1 strain (AID 157). The following applies: S. cerevisiae mec2-1 strain, active compounds read high. In short, it runs like this: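 Readout is yeast growth inhibition, normalised to vehicle-treated controls, in the mec2-1 strain exposed to compound.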
Test [3] can be described thus: NCI Yeast Anticancer Drug Screen. Data for the sgs1 mgt1 strain (AID 161).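 Also: 0% = growth of cultures given vehicle only.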 The following applies: S. cerevisiae sgs1 mgt1 strain, active compounds read high. Summed up:
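Growth of a repair-deficient yeast mutant was monitored after compound treatment and expressed as inhibition relative to vehicle-treated cultures.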

The nature of test [4]: NCI Yeast Anticancer Drug Screen. Data for the cln2 rad14 strain (AID 165).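 Also: 0% = growth equal to vehicle treated cultures.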 The following applies: S. cerevisiae cln2 rad14 strain, active compounds read high. In short, it runs like this:
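Relative to vehicle controls, growth inhibition of compound-treated cln2 rad14 yeast was recorded.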

Test [5] in a line: NCI Yeast Anticancer Drug Screen. Data for the bub3 strain (AID 167). The following applies: S. cerevisiae bub3 mutant strain, active compounds read high. Summed up:
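Steps: expose the mutant yeast strain to compound; grow alongside vehicle-treated cultures; measure growth; express inhibition against the vehicle cultures.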

The nature of test [6]: NCI Yeast Anticancer Drug Screen. Data for the mlh1 rad18 strain (AID 175). The following applies: S. cerevisiae mlh1 rad18 strain growth inhibition, active compounds read high. In short, it runs like this:
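Test agents were incubated with a yeast strain of defined genotype (DNA damage repair defect). Inhibition of growth was derived by comparison with vehicle-exposed cultures.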

[7] abbreviates: at 5.0 µM (retest, dose inferred, filed as 0.5).
The mark [8] stands for this setting: at 50.0 µM (retest, dose inferred, filed as 5.0).

For `C=C1C(=O)OC(C)(C)C1c1ccc(Cl)c(Cl)c1` (configuration not stated), the growth inhibition is 25% in test [1] (setting [7]); 99% (active) in test [1] (setting [8]); 99.5% (active) in test [1] (at 50.0 µM); 35% in test [2] (setting [7]); 99% (active) in test [2] (setting [8]); 99.8% (active) in test [2] (at 50.0 µM). In addition, the growth inhibition in test [3] (setting [7]) was 39%; in test [3] (setting [8]), 99% (active); in test [3] (at 50.0 µM) it was 99.8% (active); in test [4] (setting [7]), 18%; in test [4] (setting [8]) it was 97% (active); in test [4] (at 50.0 µM) it was 99.2% (active). Besides, the growth inhibition was 37% in test [5] (setting [7]); 99% (active) in test [5] (setting [8]); 99.5% (active) in test [5] (at 50.0 µM); 38% in test [6] (setting [7]); 98% (active) in test [6] (setting [8]); 99.7% (active) in test [6] (at 50.0 µM).

For `Nc1c(/C=C/c2cc3ccc(C4=NCCN4)cc3[nH]2)[nH]c2cc(C3=NCCN3)ccc12`, the growth inhibition in test [1] (setting [7]) was 78% (active); in test [1] (setting [8]), 97% (active); in test [1] (at 50.0 µM), 89.3% (active); in test [2] (setting [7]) it was 41%; in test [2] (setting [8]) it was 96% (active); in test [2] (at 50.0 µM), 89% (active). Further, the growth inhibition in test [3] (setting [7]) is 36%; in test [3] (setting [8]) it was 94% (active); in test [3] (at 50.0 µM), 89.2% (active); in test [4] (setting [7]) it was 47%; in test [4] (setting [8]), 94% (active); in test [4] (at 50.0 µM), 89.5% (active). Moreover, the growth inhibition is 42% in test [5] (setting [7]); 92% (active) in test [5] (setting [8]); 86.5% (active) in test [5] (at 50.0 µM); 36% in test [6] (setting [7]); 96% (active) in test [6] (setting [8]); 90.5% (active) in test [6] (at 50.0 µM).

For the compound `CN1c2ccccc2C(c2ccccc2)c2ccc(Nc3ccccc3)cc21` (configuration not stated), the growth inhibition is 94% (active) in test [1] (setting [7]); 99% (active) in test [1] (setting [8]); 97.7% (active) in test [1] (at 50.0 µM); 100% (active) in test [2] (setting [7]); 100% (active) in test [2] (setting [8]); 99.6% (active) in test [2] (at 50.0 µM). Moreover, the growth inhibition in test [3] (setting [7]) is 98% (active); in test [3] (setting [8]), 100% (active); in test [3] (at 50.0 µM) it was 99.5% (active); in test [4] (setting [7]) it was 95% (active); in test [4] (setting [8]), 99% (active); in test [4] (at 50.0 µM) it was 99.2% (active). Moreover, the growth inhibition is 96% (active) in test [5] (setting [7]); 99% (active) in test [5] (setting [8]); 99.3% (active) in test [5] (at 50.0 µM); 98% (active) in test [6] (setting [7]); 99% (active) in test [6] (setting [8]); 99.4% (active) in test [6] (at 50.0 µM).

Regarding `CNC(=O)CCC(NC(=O)OC(C)(C)C)C(=O)NC(Cc1ccc([N+](=O)[O-])cc1)C(=O)NCC(=O)NC` (configuration not stated) (Boc-Glu(NHMe)-[Phe(4-NO2)]-Gly-NHMe; configuration not given here), the growth inhibition is 9% in test [1] (setting [7]); -1% in test [1] (setting [8]); -5.5% in test [1] (at 50.0 µM); -3% in test [2] (setting [7]); 2% in test [2] (setting [8]); -1.65% in test [2] (at 50.0 µM). Besides, the growth inhibition in test [3] (setting [7]) was -7%; in test [3] (setting [8]), 3%; in test [3] (at 50.0 µM), 8.8%; in test [4] (setting [7]), -4%; in test [4] (setting [8]), 4%; in test [4] (at 50.0 µM), 37.6%. For the same compound, the growth inhibition was -15% in test [5] (setting [7]); -1% in test [5] (setting [8]); -1.9% in test [5] (at 50.0 µM); -9% in test [6] (setting [7]); 6% in test [6] (setting [8]); -8.8% in test [6] (at 50.0 µM).

In the case of `COc1cc2c(c(OC)c1OC)-c1ccc(=O)c(OC)cc1[C@@H](N)CC2`, the growth inhibition in test [1] (setting [7]) is 25%; in test [1] (setting [8]), 22%; in test [1] (at 50.0 µM) it was -5.6%; in test [2] (setting [7]), 22%; in test [2] (setting [8]), 16%; in test [2] (at 50.0 µM) it was -26.4%. In addition, the growth inhibition in test [3] (setting [7]) was 22%; in test [3] (setting [8]) it was 21%; in test [3] (at 50.0 µM), -12.5%; in test [4] (setting [7]), 24%; in test [4] (setting [8]) it was 32%; in test [4] (at 50.0 µM), -15.4%. The growth inhibition was 25% in test [5] (setting [7]); 19% in test [5] (setting [8]); -5.1% in test [5] (at 50.0 µM); 29% in test [6] (setting [7]); 26% in test [6] (setting [8]); -49.5% in test [6] (at 50.0 µM).

Consider `CC(C)C(Sc1nc(-c2ccccc2)c(-c2ccccc2)[nH]1)c1n[nH]c(=S)n1-c1ccccc1` (configuration not stated), for which the growth inhibition is -1% in test [1] (setting [7]); 97% (active) in test [1] (setting [8]); 95.8% (active) in test [1] (at 50.0 µM); 12% in test [2] (setting [7]); 98% (active) in test [2] (setting [8]); 97.1% (active) in test [2] (at 50.0 µM). Besides, the growth inhibition in test [3] (setting [7]) was -13%; in test [3] (setting [8]), 98% (active); in test [3] (at 50.0 µM) it was 96.8% (active); in test [4] (setting [7]) it was -24%; in test [4] (setting [8]), 97% (active); in test [4] (at 50.0 µM), 94.3% (active). Further, the growth inhibition in test [5] (setting [7]) was -1%; in test [5] (setting [8]), 98% (active); in test [5] (at 50.0 µM) it was 96.9% (active); in test [6] (setting [7]), -3%; in test [6] (setting [8]) it was 97% (active); in test [6] (at 50.0 µM), 95.9% (active).

As for `Nc1ccc(C(=O)N/N=C\c2cccc3ccccc23)cc1`, the growth inhibition is 0% in test [1] (setting [7]); -2% in test [1] (setting [8]); 61.8% in test [1] (at 50.0 µM); -3% in test [2] (setting [7]); 13% in test [2] (setting [8]); 60.6% in test [2] (at 50.0 µM). The growth inhibition in test [3] (setting [7]) was 0%; in test [3] (setting [8]), 0%; in test [3] (at 50.0 µM), 88.9% (active); in test [4] (setting [7]) it was -4%; in test [4] (setting [8]), 3%; in test [4] (at 50.0 µM) it was 34.4%. Further, the growth inhibition in test [5] (setting [7]) was 6%; in test [5] (setting [8]) it was 22%; in test [5] (at 50.0 µM) it was 50.8%; in test [6] (setting [7]), -1%; in test [6] (setting [8]) it was 21%; in test [6] (at 50.0 µM), 89.3% (active).

Turning to `CSc1nc(NC2OC(CO)C(O)C(O)C2O)c(Cl)c(=O)[nH]1` (configuration not stated), the growth inhibition in test [1] (setting [7]) was -1%; in test [1] (setting [8]) it was -1%; in test [1] (at 50.0 µM), 42.1%; in test [2] (setting [7]) it was 0%; in test [2] (setting [8]), -1%; in test [2] (at 50.0 µM), 4.45%. The growth inhibition in test [3] (setting [7]) is -2%; in test [3] (setting [8]), 0%; in test [3] (at 50.0 µM) it was 12.4%; in test [4] (setting [7]), 1%; in test [4] (setting [8]), -2%; in test [4] (at 50.0 µM), -3.85%. The growth inhibition in test [5] (setting [7]) is -1%; in test [5] (setting [8]) it was 4%; in test [5] (at 50.0 µM), -1.4%; in test [6] (setting [7]), 2%; in test [6] (setting [8]), -1%; in test [6] (at 50.0 µM), 1.05%.

As for `Cc1cc(C)nc(NS(=O)(=O)c2ccc(Nc3c4ccccc4nc4c(C(=O)NC(CO)(CO)CO)cccc34)cc2)n1`, the growth inhibition in test [1] (setting [7]) is -11%; in test [1] (setting [8]), 26%; in test [1] (at 50.0 µM) it was 81.8% (active); in test [2] (setting [7]) it was 4%; in test [2] (setting [8]), -2%; in test [2] (at 50.0 µM), -6.1%. Moreover, the growth inhibition was 0% in test [3] (setting [7]); -8% in test [3] (setting [8]); 4.9% in test [3] (at 50.0 µM); 39% in test [4] (setting [7]); -2% in test [4] (setting [8]); 42.4% in test [4] (at 50.0 µM). The growth inhibition is 4% in test [5] (setting [7]); 12% in test [5] (setting [8]); 4.45% in test [5] (at 50.0 µM); -3% in test [6] (setting [7]); 4% in test [6] (setting [8]); -8.4% in test [6] (at 50.0 µM).
